KB-3-1 cytotox = KB-3-1 parental cell cytotoxicity; KB-3-1 viability, CellTiter-Glo ATP luminescence, 72 h; Potency, µM (top dose mostly 46.1 µM), actives largely listed as cytotoxic; 400,000 compounds, 1.4% hits; AID 1347075; note: % is set by controls: 0 for no effect and ±100 for the full control effect; nearly all actives have a fitted effect of over 60% in size
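Here the drug-naive KB-3-1 line serves as comparator for MDR sub-line selectivity; cells received compound titrations, 72 h at 37 °C, then CellTiter-Glo readout.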
SW480 rereplic = induces DNA re-replication in SW480 colon adenocarcinoma cells; SW480 DNA re-replication, Hoechst DNA content imaging, 48 h; Potency, µM (top dose mostly 46.1 µM), for the others: at the top dose re-replication activation, hits mostly activators; 340,000 compounds, 1.8% hits; AID 624297; note: % of control where 0% means no effect; nearly all actives have a fitted effect of over 55% in size
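Per well, 250 cells were exposed to pinned compound for 48 hr. Nuclear DNA was visualised with Hoechst (40 min, 37 C) and total object intensity recorded by fluorescence scanning.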
HT1080 IDH1KD tx = toxicity to HT-1080 IDH1 knockdown cells (counter line) | 360,000 compounds, 2% hits | Potency, µM (series often up to 46.1 µM), for inactives: at the highest dose activity, negative = toxicity, usual class: cytotoxic | HT-1080 IDH1 knockdown viability, ATP luminescence, 48 h;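 note: 0% = DMSO wells and -100% = cell-free medium wells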
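Viability of IDH1-knockdown HT-1080 fibrosarcoma cells was assessed by CellTiter-Glo after 48 h at 37 °C with titrated compound; concentration-effect curves were classified by fit quality and response size.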
HT1080-NT tox = kills 2HG-producing HT-1080-NT fibrosarcoma cells; HT-1080-NT fibrosarcoma viability, CellTiter-Glo ATP luminescence, 48 h; Potency, µM (titrated, usually from 46.1 µM), without a hit: top-dose activity, negative = less viability, actives largely listed as cytotoxic; 360,000 compounds, 1.6% hits; AID 686970;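 note: NT is the 2HG producing partner of a matched IDH1 knockdown line; 0% = DMSO-treated cells and -100% = media-only wells without cells; nearly all actives have a fitted effect of over 55% in size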
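HT-1080-NT; 750 cells/well; 5% FBS RPMI; 48 h compound, 37 degrees C; CellTiter-Glo luminescence; curve fitting and curve-class assignment.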
KB-V1 MDR tox = kills drug-selected multidrug resistant KB-V1 cells; KB-V1 MDR cells viability, CellTiter-Glo, 72 h; AID 1347076; Potency, µM (top dose mostly 46.1 µM), hits mostly cytotoxic; 400,000 compounds, 3.4% hits; note: % is set by controls: 0 for no effect and ±100 for the full control effect; nearly all actives have a fitted effect of over 60% in size
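KB-V1 MDR subline cells in DMEM (phenol-red free, 10% FBS) exposed to compounds in qHTS concentration series for 72 h at 37 degrees C. Viability read by CellTiter-Glo luminescence; concentration-effect curves fitted after normalization and correction.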
MCF10A rereplic = induces DNA re-replication in MCF 10a normal breast cells. MCF 10A DNA re-replication, Hoechst nuclear intensity, 48 h. Potency, µM (series often up to 46.1 µM), without a hit: top-dose activity, positive = re-replication, hits mostly activators. 350,000 compounds, 2.9% hits. AID 624296; note: % of control where 0% means no effect; nearly all actives have a fitted effect of over 50% in size
The depositor's hits bear a star; i = inactive; ? = inconclusive; . = no result shown; [ ] = dose if it differs, or a comment. The list is not random: actives were taken first. Their share in the collection is about 7.9%. Calls come from the whole dose curve; as a rule, active = well fitted curve in the direction sought with a large enough effect; inconclusive = small, poorly fitted or top-dose-only effect, or another doubt; inactive = no such curve, though single readings can be large; an effect the other way counts as inactive or inconclusive. Potency is the fitted concentration of half-maximal effect.

SMILES | KB-3-1 cytotox | SW480 rereplic | HT1080 IDH1KD tx | HT1080-NT tox | KB-V1 MDR tox | MCF10A rereplic
O=C(CN1CCN(S(=O)(=O)N2CCCCC2)CC1)Nc1ccc(Cl)c(Cl)c1 | ? | -6% | ? | -21% | 13µM* | ?
CC(OC(=O)CN1C(=O)NC2(CCCCC2C)C1=O)c1ccccc1 (stereo not given) | i | -31% | 12% | 6% | i | ?
O=C(/C=C/c1ccc(F)cc1)c1ccccc1Br | 23µM* | . | ? | -18% | ? | ?
O=C(CSc1nc2ccccc2c(=O)n1Cc1ccco1)N1CCCCCC1 | ? | 18% | ? | -21% | 18µM* | ?
Cc1cccc(C(=O)NCc2nnc(SCC(=O)NC3=NCCS3)n2C)c1 | i | -1% | 14% | -2% | i | -4%
O=C(OCC12CC3CC(CC(C3)C1)C2)c1ccc(NCc2cc(O)ccc2O)cc1 | ? | ? | 21µM* | ? | i | 25%
O=C(CCSCc1ccc(Cl)cc1)NCc1ccco1 | i | -6% | 11% | 9% | i | 11%
COc1ccccc1C(=O)Nc1ccc(C)cc1C(=O)c1ccccc1 | i | 12% | 6% | 18% | ? | 13%
O=C1NC(c2ccccc2)(C(F)(F)F)SC2=NCCCN12 (stereo not given) | i | -7% | 1% | 0% | i | -7%
CCn1nc(C)c(CCN(C)C(=O)Nc2cccc(Cl)c2C)c1C | i | . | . | . | i | .
COC(=O)CP(=O)(c1ccccc1)c1ccccc1 | ? | -6% | -4% | -2% | i | 2%
CC1CCCN(CCCNC(=O)c2cc3c(Cl)nc4ccccc4c3s2)C1 (stereo not given) | i | ? | 23µM* | ? | i | ?
CN1CCN(c2nc3c(c(=O)n(C)c(=O)n3C)n2Cc2cccc(Br)c2)CC1 | i | -22% | -4% | -5% | i | ?
C/C(=N\NC(=O)c1nnn(-c2nonc2N)c1-c1ccc(Cl)c(Cl)c1)c1ccncc1 | i | -1% | ? | -22% | i | 10%
CN(CC(=O)Nc1ccc(Cl)c(C(F)(F)F)c1)C(=O)/C=C/c1cccs1 | i | -2% | 0% | -5% | i | 24%
CC1(C)C[C@H](O)[C@]2(CO)[C@H](O)C[C@]3(C)C(=CCC4[C@@]5(C)CC[C@H](O)C(C)(C)C5CC[C@]43C)[C@@H]2C1 (stereo not given in full) | ? | 3% | ? | 21µM* | ? | ?
COCOc1ccc(-c2cc(=O)c3c(O)cc(OCOC)cc3o2)cc1 | i | -4% | 1% | -3% | ? | -34%
CC1CCc2c(ccc3ccccc23)C1=O (stereo not given) | i | -1% | 12% | -18% | i | 1%
COc1ccc2c(c1)c(/C=N/Nc1nc3ccccc3[nH]1)c(C)n2C | i | ? | ? | ? | i | 21µM*
C[C@@H]1CN([C@H](C)CO)C(=O)CCCn2nncc2CO[C@@H]1CN(C)C(=O)CCC(F)(F)F | 1.6µM* | . | -16% | -24% | i | .
Cc1ccc(N(C)S(=O)(=O)c2cccc(C(=O)N(C)Cc3cnn(-c4ccccc4)c3)c2)cc1 | i | ? | ? | -3% | 5.8µM* | 21µM*
O=C1NC(CCc2ccccc2)C(=O)N1CCOc1ccccc1 (stereo not given) | i | -41% | 0% | 3% | i | 6.5µM*
O=C(NNC1=C(C(=O)C(F)(F)F)CCC1)c1ccccc1O | ? | -3%[9.22 µM] | ? | 23µM* | i | ?
CCOc1cc(/C=C2/SC(=S)NC2=O)ccc1OC(=O)c1ccco1 | i | ? | ? | 12µM* | i | ?
CCCSc1nnc2n(C)c(=O)c3c4c(sc3n12)CCC4 | i | -13% | ? | -20% | i | 11%
SMILES | KB-3-1 cytotox | SW480 rereplic | HT1080 IDH1KD tx | HT1080-NT tox | KB-V1 MDR tox | MCF10A rereplic
CCOc1ccc(CNC(=S)N/N=C\c2ccc([N+](=O)[O-])cc2)cc1 | i | -7% | -3% | -1% | i | -4%
O=C1c2cccc3cccc(c23)N1Cc1cccc(F)c1 | ? | ? | -4% | 0% | i | 26µM*
CCCCn1c(N)c(N(CCOC)C(=O)COC(=O)c2cc(CC)c(C)s2)c(=O)[nH]c1=O | i | 23% | -6% | 0% | i | 0%
CN(C)S(=O)(=O)Oc1ccsc1C(=O)Nc1cccc(Cl)c1 | ? | -12% | 0% | -6% | 21µM* | 10%
COc1cccc(Nc2nc(C(N)C(C)C)cs2)n1 (stereo not given) | ? | . | -13% | ? | i | .
Cc1cccc(CSCCNC(=S)Nc2ccccc2)c1 | ? | 0% | -11% | -10% | 18µM* | 17%
COc1ccc(CN(CC2CCCO2)C(=O)CN2C(=O)C(C)Oc3ccc(C)cc32)cc1OC (stereo not given) | i | 1% | -5% | -2% | ? | ?
Cc1cccc(N(C)S(=O)(=O)c2ccc(-c3cc(C)no3)s2)c1 | ? | 0.82µM* | 0.58µM* | ? | ? | ?
CC(=O)Nc1ccc(NC(=O)CC2Sc3ccccc3NC2=O)cc1 (stereo not given) | i | . | . | . | ? | .
C#CCN1C(C)=C(C(=O)OC)C(c2cccc([N+](=O)[O-])c2)C(C(=O)OCC)=C1C (stereo not given) | i | 3% | 13% | ? | 12µM* | 3%
CCC1=NN(C(=O)C(=O)NCCc2ccccc2)C(O)(C(F)(F)F)C1 (stereo not given) | i | -12% | 18µM* | ? | i | 7%
COC(=O)c1cc(OC)c(OC)cc1NC(=O)c1c(-c2ccccc2Cl)noc1C | ? | ? | 2% | 2% | 3.3µM* | 27%
CCOc1ccc(/C=C/C(=O)c2c(O)c3ccccc3oc2=O)cc1 | i | ? | ? | -12% | 12µM* | ?
CCN(CC)CCOc1ncnc2c1oc1ccccc12 | i | -15% | -2% | -5% | i | ?
COc1ccc(/C=C2/CSC/C(=C/c3ccc(OC)c(OC)c3)C2=O)cc1OC | 4.6µM* | 2.9µM* | 5.8µM* | 5.8µM* | 1.5µM* | ?

Screening data from PubChem.
